# Test results reported in the supplement of paper PMC8728848.
# The sample as a whole holds a higher share of the strongest signals than the screen did.
# Experiments:
# Assay in all cases: glycan array binding signal (z-score within array); higher = stronger binding
# Conditions in all cases: glycan notation: IUPAC condensed, linker removed
# [1] = molecular target: Fuc(a1-2)Gal(b1-3)GlcNAc(b1-2)Man(a1-3)[Fuc(a1-2)Gal(b1-3)GlcNAc(b1-2)Man(a1-6)]Man(b1-4)GlcNAc(b1-4)GlcNAc
# Summary of the method: (§1)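 Glycan array binding is given as a within-array Z-score, which can be read as non-binding when negative. The arrays, 3228 of them, came from the Consortium for Functional Glycomics database and were retained only where the protein sequence was available. Z-scores were averaged across arrays of the same protein sequence at different concentrations or buffers and across linkers.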
# [2] = molecular target: Fuc(a1-2)Gal(b1-3)GlcNAc(b1-3)[Fuc(a1-3)[Gal(b1-4)]GlcNAc(b1-6)]Gal(b1-4)Glc
# Summary of the method: as §1
# [3] = molecular target: Fuc(a1-2)Gal(b1-3)[Fuc(a1-4)]GlcNAc
# Summary of the method: as §1
# [4] = molecular target: Fuc(a1-2)Gal(b1-4)GlcNAc(b1-2)[Fuc(a1-2)Gal(b1-4)GlcNAc(b1-4)]Man(a1-3)[Fuc(a1-2)Gal(b1-4)GlcNAc(b1-2)Man(a1-6)]Man(b1-4)GlcNAc(b1-4)GlcNAc
# Summary of the method: as §1
# [5] = molecular target: Fuc(a1-2)[Gal(a1-3)]Gal(b1-3)GlcNAc
# Summary of the method: as §1
# [6] = molecular target: Fuc(a1-2)[GalNAc(b1-3)]Gal
# Summary of the method: as §1
# [7] = molecular target: Fuc(a1-3)[Gal(b1-4)]GlcNAc(b1-3)GalNAc
# Summary of the method: as §1
# Gal(a1-3)Gal(b1-4)Glc = molecular target: Gal(a1-3)Gal(b1-4)Glc
# Summary of the method: as §1
# Gal(a1-3)Gal(b1-4)GlcNAc = molecular target: Gal(a1-3)Gal(b1-4)GlcNAc
# Summary of the method: as §1
# [8] = molecular target: Gal(a1-3)[Gal(a1-4)]Gal(b1-4)GlcNAc
# Summary of the method: as §1
# Gal(a1-4)Gal(b1-4)GlcNAc = molecular target: Gal(a1-4)Gal(b1-4)GlcNAc
# Summary of the method: as §1
# [9] = molecular target: Gal(b1-3)Gal(b1-4)GlcNAc(b1-2)Man(a1-3)[Gal(b1-3)Gal(b1-4)GlcNAc(b1-2)Man(a1-6)]Man(b1-4)GlcNAc(b1-4)GlcNAc
# Summary of the method: as §1
# [10] = molecular target: Gal(b1-3)GalNAc(b1-3)Gal(a1-4)Gal(b1-4)Glc
# Summary of the method: as §1
# Gal(b1-3)GlcNAc = molecular target: Gal(b1-3)GlcNAc
# Summary of the method: as §1
# [11] = molecular target: Gal(b1-3)GlcNAc(b1-3)Gal(b1-4)GlcNAc(b1-6)[Gal(b1-3)GlcNAc(b1-3)]Gal(b1-4)Glc
# Summary of the method: as §1
# [12] = molecular target: Gal(b1-3)[Fuc(a1-4)]GlcNAc
# Summary of the method: as §1
# [13] = molecular target: Gal(b1-3)[Fuc(a1-4)]GlcNAc(b1-2)Man(a1-3)[Gal(b1-3)[Fuc(a1-4)]GlcNAc(b1-2)Man(a1-6)]Man(b1-4)GlcNAc(b1-4)[Fuc(a1-6)]GlcNAc
# Summary of the method: as §1
# [14] = molecular target: Gal(b1-3)[Fuc(a1-4)]GlcNAc(b1-3)Gal(b1-4)GlcNAc
# Summary of the method: as §1
# Gal(b1-4)Gal = molecular target: Gal(b1-4)Gal
# Summary of the method: as §1
# [15] = molecular target: Gal(b1-4)GlcNAc(b1-3)Gal(b1-3)GlcNAc
# Summary of the method: as §1
# [16] = molecular target: Gal(b1-4)GlcNAc(b1-3)Gal(b1-4)[Fuc(a1-3)]GlcNAc(b1-3)Gal(b1-4)[Fuc(a1-3)]GlcNAc
# Summary of the method: as §1
# [17] = molecular target: Gal(b1-4)GlcNAc(b1-3)[GlcNAc(b1-6)]Gal(b1-4)GlcNAc
# Summary of the method: as §1
# Gal3S(b1-3)GalNAc = molecular target: Gal3S(b1-3)GalNAc
# Summary of the method: as §1
# Gal3S(b1-4)GlcNAc6S = molecular target: Gal3S(b1-4)GlcNAc6S
# Summary of the method: as §1
# Gal3S6S(b1-4)GlcNAc6S = molecular target: Gal3S6S(b1-4)GlcNAc6S
# Summary of the method: as §1
# Gal6S(b1-3)GlcNAc6S = molecular target: Gal6S(b1-3)GlcNAc6S
# Summary of the method: as §1
# Gal6S(b1-4)GlcNAc = molecular target: Gal6S(b1-4)GlcNAc
# Summary of the method: as §1
# [18] = molecular target: GalNAc(b1-3)Gal(a1-4)Gal(b1-4)GlcNAc
# Summary of the method: as §1
# Glc(a1-4)Glc = molecular target: Glc(a1-4)Glc
# Summary of the method: as §1
# Glc(b1-4)Glc = molecular target: Glc(b1-4)Glc
# Summary of the method: as §1
# GlcA(b1-3)GlcNAc = molecular target: GlcA(b1-3)GlcNAc
# Summary of the method: as §1
# [19] = molecular target: GlcNAc(b1-2)Man(a1-3)[GlcNAc(b1-2)Man(a1-6)]Man(b1-4)GlcNAc(b1-4)[Fuc(a1-6)]GlcNAc
# Summary of the method: as §1
# [20] = molecular target: GlcNAc(b1-2)[GlcNAc(b1-4)]Man(a1-3)[GlcNAc(b1-4)][GlcNAc(b1-2)Man(a1-6)]Man(b1-4)GlcNAc(b1-4)GlcNAc
# Summary of the method: as §1
# [21] = molecular target: GlcNAc(b1-2)[GlcNAc(b1-6)]Man(a1-6)[GlcNAc(b1-2)Man(a1-3)][GlcNAc(b1-4)]Man(b1-4)GlcNAc(b1-4)GlcNAc
# Summary of the method: as §1
# [22] = molecular target: GlcNAc(b1-4)GlcNAc(b1-4)GlcNAc
# Summary of the method: as §1
# [23] = molecular target: GlcNAc(b1-4)[GlcNAc(b1-6)]GalNAc
# Summary of the method: as §1
# Kdn(a2-3)Gal(b1-3)GalNAc = molecular target: Kdn(a2-3)Gal(b1-3)GalNAc
# Summary of the method: as §1
# Kdn(a2-3)Gal(b1-4)GlcNAc = molecular target: Kdn(a2-3)Gal(b1-4)GlcNAc
# Summary of the method: as §1
# Kdn(a2-6)Gal(b1-4)GlcNAc = molecular target: Kdn(a2-6)Gal(b1-4)GlcNAc
# Summary of the method: as §1
# [24] = molecular target: Neu5Ac(a2-3)Gal(b1-3)GalNAc(b1-4)[Neu5Ac(a2-8)Neu5Ac(a2-3)]Gal(b1-4)Glc
# Summary of the method: as §1
# [25] = molecular target: Neu5Ac(a2-3)Gal(b1-3)GlcNAc(b1-3)GalNAc
# Summary of the method: as §1
# Neu5Ac(a2-3)GalNAc = molecular target: Neu5Ac(a2-3)GalNAc
# Summary of the method: as §1
# Neu5Ac(a2-6)Gal = molecular target: Neu5Ac(a2-6)Gal
# Summary of the method: as §1
# [26] = molecular target: Neu5Ac(a2-6)Gal(b1-4)GlcNAc(b1-2)Man(a1-3)[Man(a1-6)]Man(b1-4)GlcNAc(b1-4)GlcNAc
# Summary of the method: as §1
# [27] = molecular target: Neu5Ac(a2-6)Gal(b1-4)GlcNAc6S
# Summary of the method: as §1
# [28] = molecular target: Neu5Ac(a2-6)GalNAc(b1-4)GlcNAc
# Summary of the method: as §1
# Neu5Ac(a2-8)Neu5Ac = molecular target: Neu5Ac(a2-8)Neu5Ac
# Summary of the method: as §1
# [29] = molecular target: Neu5Gc(a2-6)Gal(b1-4)GlcNAc
# Summary of the method: as §1
# [30] = molecular target: Neu5Gc(b2-6)Gal(b1-4)GlcNAc
# Summary of the method: as §1
binder,measurement,setting,value
"SEX4 (Arabidopsis thaliana), Q944A8 (protein) TQAMGAVLTYRHELGMNYNFIRPDLIVGSCLQTPEDVDKLRKIGVKTIFCLQQDPDLEYFGVDISSIQAYAKKYSDIQHIRCEIRDFDAFDLRMRLPAVVGTLYKAVKRNGGVTYVHCTAGMGRAPAVALTYMFWVQGYKLMEAHKLLMSKRSCFPKLDAIRNATIDILTGLKRKTVTLTLKDKGFSRVEISGLDIGWGQRIPLTLGKGTGFWILKRELPEGQFEYKYIIDGEWTHNEAEPFIGPNKDGHTNNYAKVVDDPTSVDGTTRERLSSEDPELLEEERSKLIQFLETCSEAEV",glycan array binding signal (z-score),[1],-0.14
same,glycan array binding signal (z-score),[2],-0.488
same,glycan array binding signal (z-score),[3],-0.43
same,glycan array binding signal (z-score),[4],3.41
same,glycan array binding signal (z-score),[5],-0.101
same,glycan array binding signal (z-score),[6],-0.555
same,glycan array binding signal (z-score),[7],2.34
same,glycan array binding signal (z-score),Gal(a1-3)Gal(b1-4)Glc,-0.237
same,glycan array binding signal (z-score),Gal(a1-3)Gal(b1-4)GlcNAc,0.108
same,glycan array binding signal (z-score),[8],-0.539
same,glycan array binding signal (z-score),Gal(a1-4)Gal(b1-4)GlcNAc,-0.482
same,glycan array binding signal (z-score),[9],-0.329
same,glycan array binding signal (z-score),[10],-0.231
same,glycan array binding signal (z-score),Gal(b1-3)GlcNAc,-0.554
same,glycan array binding signal (z-score),[11],-0.273
same,glycan array binding signal (z-score),[12],-0.398
same,glycan array binding signal (z-score),[13],-0.406
same,glycan array binding signal (z-score),[14],0.013
same,glycan array binding signal (z-score),Gal(b1-4)Gal,-0.4
same,glycan array binding signal (z-score),[15],-0.483
same,glycan array binding signal (z-score),[16],-0.35
same,glycan array binding signal (z-score),[17],-0.354
same,glycan array binding signal (z-score),Gal3S(b1-3)GalNAc,-0.502
same,glycan array binding signal (z-score),Gal3S(b1-4)GlcNAc6S,0.229
same,glycan array binding signal (z-score),Gal3S6S(b1-4)GlcNAc6S,2.76
same,glycan array binding signal (z-score),Gal6S(b1-3)GlcNAc6S,1.27
same,glycan array binding signal (z-score),Gal6S(b1-4)GlcNAc,0.104
same,glycan array binding signal (z-score),[18],-0.406
same,glycan array binding signal (z-score),Glc(a1-4)Glc,-0.393
same,glycan array binding signal (z-score),Glc(b1-4)Glc,-0.561
same,glycan array binding signal (z-score),GlcA(b1-3)GlcNAc,16
same,glycan array binding signal (z-score),[19],3.1
same,glycan array binding signal (z-score),[20],0.008
same,glycan array binding signal (z-score),[21],-0.06
same,glycan array binding signal (z-score),[22],-0.388
same,glycan array binding signal (z-score),[23],-0.489
same,glycan array binding signal (z-score),Kdn(a2-3)Gal(b1-3)GalNAc,0.126
same,glycan array binding signal (z-score),Kdn(a2-3)Gal(b1-4)GlcNAc,0.514
same,glycan array binding signal (z-score),Kdn(a2-6)Gal(b1-4)GlcNAc,-0.36
same,glycan array binding signal (z-score),[24],0.161
same,glycan array binding signal (z-score),[25],2.39
same,glycan array binding signal (z-score),Neu5Ac(a2-3)GalNAc,-0.529
same,glycan array binding signal (z-score),Neu5Ac(a2-6)Gal,-0.496
same,glycan array binding signal (z-score),[26],2.32
same,glycan array binding signal (z-score),[27],2.46
same,glycan array binding signal (z-score),[28],-0.017
same,glycan array binding signal (z-score),Neu5Ac(a2-8)Neu5Ac,-0.065
same,glycan array binding signal (z-score),[29],0.489
same,glycan array binding signal (z-score),[30],-0.09
